Source: PubChem BioAssay AID1159580 (chemical genetic matrix, 2015)
Values joined by “and” are separate entries in the source; they are usually repeats but may differ in a detail not shown here. Equal entries are not always repeated. Among all 5,500 compounds or so, about 2,000 (36%) were called active. Another 18% or so got no clear call; they are omitted. Cut-off read from the data, not from the text of the source: active = normalized growth mostly below about 0.91 (no sharp cut-off); inconclusive = no clear call, values can overlap the other calls; inactive = mostly above about 0.92. This is one part of the list.

Test: chemical genetic growth profiling, strain panel (AID 1159580);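 note: tested at 20 µM; growth read once vehicle control cultures reached saturation at 30 °C; 1 = growth at the plate median or of vehicle wells; lower values mean less growth of the strain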
Conditions: S. cerevisiae deletion strains, growth OD

Measured: normalized growth

COc1ccc(-c2coc3c(O)c(OC)ccc3c2=O)cc1
inactive: locus YAL021C, strain ccr4, stronger effect = lower value 0.907 | locus YAL026C, strain drs2, stronger effect = lower value 0.944 | locus YAL030W, strain snc1, stronger effect = lower value 0.966 | locus YBL061C, strain skt5, stronger effect = lower value 0.983 | locus YBR171W, strain sec66, stronger effect = lower value 0.957 | locus YBR279W, strain paf1, stronger effect = lower value 0.977 | locus YCL011C, strain gbp2, stronger effect = lower value 0.927 | locus YCL029C, strain bik1, stronger effect = lower value 0.914 | locus YCL069W, strain vba3, stronger effect = lower value 0.945 | locus YCR088W, strain abp1, stronger effect = lower value 0.973 | locus YDL005C, strain med2, stronger effect = lower value 1.01 | locus YDL035C, strain GPR1, stronger effect = lower value 0.874 | locus YDL040C, strain nat1, stronger effect = lower value 0.987 | locus YDL074C, strain BRE1, stronger effect = lower value 0.786 | locus YDL101C, strain DUN1, stronger effect = lower value 0.932 | locus YDR001C, strain nth1, stronger effect = lower value 1 | locus YDR069C, strain doa4, stronger effect = lower value 1 | locus YDR195W, strain ref2 1.01 | locus YDR297W, strain sur2, stronger effect = lower value 0.967 | locus YDR334W, strain swr1, stronger effect = lower value 0.96 | locus YDR335W, strain msn5, stronger effect = lower value 0.93 | locus YDR388W, stronger effect = lower value 0.944 | locus YDR502C, strain sam2, stronger effect = lower value 0.936 | locus YEL003W, strain gim4, stronger effect = lower value 0.944 | locus YEL037C, strain rad23, stronger effect = lower value 0.959 | locus YEL061C, strain CIN8 (second series), stronger effect = lower value 0.963 | locus YEL061C, strain CIN8, stronger effect = lower value 0.931 | locus YER015W, strain faa2, stronger effect = lower value 0.939 | locus YER016W, strain bim1, stronger effect = lower value 0.966 | locus YER110C, stronger effect = lower value 0.904 | locus YER111C, strain swi4, stronger effect = lower value 0.993 | locus YER155C, strain BEM2, stronger effect = lower value 0.942 | locus YFR010W, strain ubp6, stronger effect = lower value 1 | locus YGL078C, strain dbp3, stronger effect = lower value 0.959 | locus YGL167C, strain pmr1, stronger effect = lower value 0.976 | locus YGL173C, strain kem1, stronger effect = lower value 0.97 | locus YGL227W, strain vid30, stronger effect = lower value 0.983 | locus YGL248W, strain PDE1, stronger effect = lower value 0.906 | locus YGL253W, strain hxk2, stronger effect = lower value 0.954 | locus YGR135W, strain pre9, stronger effect = lower value 0.916 | locus YGR252W, strain gcn5, stronger effect = lower value 0.781 | locus YHR013C, strain ard1, stronger effect = lower value 0.966 | locus YHR027C, strain rpn1, stronger effect = lower value 0.98 | locus YHR030C, strain SLT2, stronger effect = lower value 0.943 and 1.02 | locus YHR079C, strain IRE1 (second series), stronger effect = lower value 0.955 | locus YHR079C, strain IRE1, stronger effect = lower value 1.01 | locus YHR094C, strain hxt1, stronger effect = lower value 0.941 | locus YIL073C, strain SPO22, stronger effect = lower value 0.824 | locus YIL125W, strain kgd1, stronger effect = lower value 0.948 | locus YIR030C, strain dcg1, stronger effect = lower value 0.944 | locus YJL092W, strain hpr5, stronger effect = lower value 0.982 | locus YJL095W, strain BCK1 (second series), stronger effect = lower value 0.959 | locus YJL115W, strain asf1, stronger effect = lower value 0.943 | locus YJL134W, strain LCB3, stronger effect = lower value 0.937 | locus YJL154C, strain vps35, stronger effect = lower value 0.974 | locus YJL164C, strain tpk1, stronger effect = lower value 0.941 | locus YJL168C, strain set2, stronger effect = lower value 0.954 | locus YJL187C, strain SWE1 (second series), stronger effect = lower value 0.904 | locus YJR066W, strain TOR1, stronger effect = lower value 0.959
active: locus YBR009C, strain hhf1, stronger effect = lower value 0.887 | locus YBR021W, strain FUR4, stronger effect = lower value 0.818 | locus YBR023C, strain chs3, stronger effect = lower value 0.887 | locus YBR229C, strain ROT2, stronger effect = lower value 0.905 | locus YBR231C, strain swc5, stronger effect = lower value 0.893 | locus YCL016C, strain dcc1, stronger effect = lower value 0.877 | locus YDL185W, strain tfp1, stronger effect = lower value 0.888 | locus YDL192W, strain arf1, stronger effect = lower value 0.837 | locus YDR101C, strain arx1, stronger effect = lower value 0.863 | locus YDR137W, strain rgp1, stronger effect = lower value 0.696 | locus YDR159W, strain sac3, stronger effect = lower value 0.797 | locus YDR162C, strain NBP2, stronger effect = lower value 0.755 | locus YDR318W, strain mcm21, stronger effect = lower value 0.871 | locus YDR392W, strain spt3, stronger effect = lower value 0.383 | locus YER155C, strain BEM2 (second series), stronger effect = lower value 0.54 | locus YER167W, strain BCK2, stronger effect = lower value 0.87 | locus YGL086W, strain mad1, stronger effect = lower value 0.862 | locus YGL240W, strain doc1, stronger effect = lower value 0.851 | locus YHR129C, strain ARP1, stronger effect = lower value 0.907 | locus YHR142W, strain chs7, stronger effect = lower value 0.832 | locus YHR200W, strain rpn10, stronger effect = lower value 0.902 | locus YIL066C, strain RNR3, stronger effect = lower value 0.757 | locus YJL129C, strain trk1, stronger effect = lower value 0.731 | locus YJL166W, strain qcr8, stronger effect = lower value 0.828
0.757 (active) and 1 (inactive): locus YJL095W, strain BCK1, stronger effect = lower value
